# Assay outcomes (PubChem BioAssay)
# Pf growth 96h – P. falciparum growth inhibition at 96 hours. 6.9% of 320,000 active. AID 504834. P. falciparum luciferase reporter growth, 96 h. Potency, µM (series often up to 28.7 µM), for inactives: at the highest dose activity change, negative = inhibition, usual class: inhibitors; note: potency is the fitted concentration of half-maximal effect; % is set by controls: 0 for no effect and ±100 for the full control effect
#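 Cell-based qHTS: luciferase-tagged P. falciparum in erythrocytes (2% hematocrit, 0.05% parasitemia final) incubated with compounds for 96 hours, 37 C, 5% CO2; luciferase detection reagent then added and luminescence measured.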
# Cycloheximide cs – affects cycloheximide protein synthesis inhibition readout, counter-screen. AID 2314. cell reporter, cycloheximide protein synthesis inhibition counterscreen. 12% of 300,000 active. max response, %; in the data active = max response mostly above about 13%, no sharp cut-off; inactive = mostly below about 14%; note: read at 38.3 µM for the half of the compounds with a filed dose; 0% is about no effect
# LmPK inhibitor – blocks Leishmania mexicana pyruvate kinase activity; Q27686; purified LmPK, Kinase-Glo ATP luminescence, 1 h; Potency, µM (highest dose often 57.5 µM), without a hit: at the top dose activity change, negative = inhibition, usual class: inhibitors; 0.37% of 290,000 active; note: potency is the fitted concentration of half-maximal effect; % is set by controls: 0 for no effect and ±100 for the full control effect
# Target sequence (Q27686 whole entry, looked up): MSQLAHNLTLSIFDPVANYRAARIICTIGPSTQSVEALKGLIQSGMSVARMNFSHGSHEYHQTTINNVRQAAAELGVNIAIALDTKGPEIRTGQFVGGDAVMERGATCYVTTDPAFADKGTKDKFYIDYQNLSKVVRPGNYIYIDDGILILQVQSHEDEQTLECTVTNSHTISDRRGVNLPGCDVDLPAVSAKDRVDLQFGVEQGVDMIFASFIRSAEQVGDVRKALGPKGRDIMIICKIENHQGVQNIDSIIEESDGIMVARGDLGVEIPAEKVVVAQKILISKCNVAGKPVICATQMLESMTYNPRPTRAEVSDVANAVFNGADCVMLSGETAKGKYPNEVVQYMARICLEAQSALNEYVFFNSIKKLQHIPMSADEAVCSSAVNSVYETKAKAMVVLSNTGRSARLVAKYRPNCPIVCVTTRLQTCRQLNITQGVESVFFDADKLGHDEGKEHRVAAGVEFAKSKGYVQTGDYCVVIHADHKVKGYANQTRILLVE
#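 qHTS format; LmPK 0.1 nM; substrates PEP 0.5 mM and ADP 0.1 mM. One-hour room-temperature incubation, then coupled luciferase luminescence; 0.5 nM enzyme wells mark activation.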
# Pf growth 48h – P. falciparum growth inhibition at 48 hours (one generation). P. falciparum luciferase growth in erythrocytes, 48 h. Potency, µM (doses to about 28.7 µM), without a hit: at the highest dose activity change, negative = inhibition, hits mostly inhibitors. 5.9% of 310,000 active; note: potency is the fitted concentration of half-maximal effect; % is set by controls: 0 for no effect and ±100 for the full control effect
#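 Here the parasites carry a stable luciferase gene and grow inside erythrocytes in Albumax-based RPMI medium with compound for one erythrocytic cycle. Activity is scored as loss of luminescent signal.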
# Shiga inhibitor – inhibitors of Shiga toxin in Vero cells; Vero cells, Shiga toxin protein synthesis inhibition reporter; inhibition, % at 38.7 µM; 9.2% of 290,000 active; AID 2315; in the data active = inhibition mostly above about 28%, no sharp cut-off; inactive = mostly below about 43%; note: 0% is about no effect
# * = called active by the depositor; ? = inconclusive; · = no result shown; + = active, no number; [ ] = remark or other dose. Rows were chosen to be rich in hits. Some 22% of all compounds tested hit in one or more screens of this group. Unless noted, calls come from the whole dose curve; as a rule, active = well fitted inhibition curve with a large enough effect; inconclusive = small, poorly fitted or top-dose-only effect, or another doubt; inactive = no such curve, though single readings can be large or run the other way.
SMILES,Pf growth 96h,Cycloheximide cs,LmPK inhibitor,Pf growth 48h,Shiga inhibitor
CN(CC(=O)Nc1ccc(F)c(F)c1F)c1cnccn1,?,-4,-1%,13µM*,-10
Cc1ccc(-n2nc3ccc(NC(=S)NC(=O)/C=C/c4ccco4)cc3n2)cc1,1.9µM*,12,1%,64%,37*
CCOC(=O)N1CCN(c2ccc(C(=O)c3cccc(F)c3)cc2)CC1,33%,23,4%,·,0
CCCNC(=S)NCc1ccc(Cl)cc1,46%,-5,2%,17%,10
CCc1ccccc1NC(=S)N1CCCCCC1,-9%,1,-10%,1%,-11
COC(=O)c1cc(C)[nH]c2c(C)cc3nc4ccccc4c3c12,?,2,4%,?,-3
Cc1nn(-c2ccccc2)c2sc(C(=O)N3CCc4ccccc4C3)cc12,?,-1,1%,-12%,-3
Cc1c(/C(O)=C2\C(=O)C(=O)N(CCN(C)C)C2c2cccnc2)cnn1-c1ccccc1 (configuration not stated),?,15*,3%,65%,13
Cc1nnc(C)c2c(C)n(-c3ccc(Cl)c(N)c3)c(C)c12,13µM*,-3,-8%,-28%,1
O=C(N/N=C/c1ccoc1)c1cc(Br)ccc1O,270%,31*,-1%,2%,57
CCCCCCCCCCCCCCCC(=O)OC[C@@H](COP(=O)([O-])OCC[N+](C)(C)C)OC(=O)CCCCCCCCCCCCCCC,·,7,·,·,-6
O=C1NC(c2ccccc2)=C(c2ccccc2)C1=O,10µM*,1,-5%,16%,-6
O=C(COC(=O)CNS(=O)(=O)c1cccc(Br)c1)NC(=O)Nc1ccc2c(c1)OCCO2,47%,35*,1%,15%,63*
CCC1Sc2ccc(S(=O)(=O)CCC(=O)Nc3cc(C)ccn3)cc2NC1=O (configuration not stated),0%,-3,14%,-8%,18
CCN(CC)CCN1C(=O)C(=O)/C(=C(/O)c2ccc(C)cc2)C1c1ccncc1 (configuration not stated),?,-3,2%,20%,-7
COc1ccc(S(=O)(=O)N2CCN(CC(=O)N3CCc4ccccc4C3)CC2)cc1OC,9.3µM*,·,·,?,·
C=C1CC(C(=O)N/N=C/c2ccccc2)C1,34%,40*,-6%,37%,41*
O=C(CCn1nnc(-c2cccs2)n1)NCc1ccccc1Cl,·,-4,-2%,-2%,-10
Clc1ccc(-n2ncc3c(NCc4cccnc4)ncnc32)cc1Cl,76%,34*,1%,103%,27
Cc1cccc(Oc2ccc(Cl)cc2N)c1,28%,34*,3%,34%,89*
Cc1ccc(S(=O)(=O)NCCCCCC(=O)Nc2nccs2)cc1,5%,-1,3%,13µM*,17
COc1ccc(CNC(=O)c2ccccc2NC(=O)C2=CSCCO2)c(OC)c1,?,-2,-11%,?,-2
Cc1ccc(C)c(OCCC(=O)OCc2csc(CC(=O)Nc3ccccc3C)n2)c1,?,·,·,12µM*,·
Cc1cccc2cc(/C=N/NC(=O)[C@H]3C[C@@H]3c3ccccc3)c(Cl)nc12,7%,-1,1%,0%,-4
O=C(NC(=S)Nc1ccccc1N1CCCCC1)c1ccc(F)cc1Cl,?,2,-2%,12µM*,4
SMILES,Pf growth 96h,Cycloheximide cs,LmPK inhibitor,Pf growth 48h,Shiga inhibitor
O=c1ccnc(S/C=C/c2ccccc2)[nH]1,6%,35*,-20%,14%,23
O=C(O)CCN1CCN(S(=O)(=O)c2ccc3ccccc3c2)CC1,16%,10,-1%,1%,-9
COc1cc(C(=O)N2CCN(c3cccc(C)c3C)CC2)cc(OC)c1OC,10µM*,-3,5%,?,-9
CC(/C=C/c1ccco1)=N\NC(=O)c1cc(Cl)ccc1O,3%,27*,20%,-18%,91*
Cc1[nH]c2ccccc2c1C(=O)CSC(=S)N1CCCCC1,65%,95*,-2%,45%,85*
O=C1CCCC1C(=O)Nc1ccc2ccccc2c1 (configuration not stated),34%,17*,0%,24%,45*
Cc1cccc(CNC(=O)C2CCC(=O)N(CCc3cccc(F)c3)C2)n1 (configuration not stated),13%,-2,-7%,8%,0
O=C(CCS(=O)(=O)c1cccs1)Nc1ccc(C(=O)NC2CCN(Cc3ccccc3)CC2)cc1,-26%,12,1%,?,26
COCCn1c(=NC(=O)CCS(=O)(=O)c2ccccc2)sc2cc(C(=O)OC)ccc21,8%,-1,1%,1%,27
CC12C(=O)N(c3ccccc3C(=O)O)C(=O)C1C1C=CC2C1 (configuration not stated),7%,8,9%,-1%,-10
CC(C)(C)NC(=O)CN(CCc1ccccc1)C(=O)c1csnn1,?,-2,5%,-2%,21
O=C(Nc1cccc(NC(=O)c2cccs2)c1)c1ccc2c(c1)OCCO2,3%,23*,-10%,64%,21*
CC(=O)Nc1cccc(-c2cn3ccc(C)cc3n2)c1,-18%,44*,?,131%,89*
CCN(CC)S(=O)(=O)c1cccc(NC2=NCC(C)S2)c1 (configuration not stated),3%,12,0%,-26%,42
COc1cc(C(=O)Nc2c(C(=O)O)[nH]c3ccccc23)cc(OC)c1OC,-1%,-1,-2%,1%,-5
Cc1occc1C(=O)NNC(=O)Nc1ccc(F)cc1F,?,5,-8%,3%,14
CC(NC(=O)c1ccc(OC2CCN(Cc3ccccn3)CC2)cc1)c1nccs1 (configuration not stated),13µM*,7,-4%,-12%,-3
O=C(c1cc2c(=O)n3ccccc3nc2s1)N1CCN(Cc2ccccc2)CC1,-20%,-3,-2%,-2%,17
O=C(Nc1c(F)cc(F)cc1F)c1cccn(Cc2ccccc2)c1=O,-15%,24,2%,29%,33
COc1c(Cl)cc(Cl)cc1C(=O)Nc1ccc(NC(=O)c2cccs2)cc1,13µM*,3,5%,9.3µM*,-11
Cc1oc2cc3oc(=O)c(CCC(=O)N4C[C@H]5C[C@@H](C4)c4cccc(=O)n4C5)c(C)c3cc2c1C,2.9µM*,-4,2%,?,-1
O=c1ccc2cc(S(=O)(=O)NCc3ccccc3)ccc2[nH]1,8%,-3,-3%,0%,-4
CN(CCNC(=O)c1ccc(CS(=O)(=O)c2ccc(Br)cc2)o1)CCc1ccccc1,?,-2,-3%,-15%,5
CCc1ccc(C2=NNC(=Nc3c(C)n(C)n(-c4ccccc4)c3=O)SC2)cc1,15%,13,17%,14%,40
CC(/C=N/NC(=O)CSc1ccccn1)=C\c1ccc(C(C)C)cc1,?,108*,1%,-12%,+
CCN1C(=O)C(CC(=O)Nc2ccccc2)S/C1=N\c1ccccn1 (configuration not stated),22%,-5,-14%,43%,-11
COc1ccc(C(=O)c2sc(Nc3ccccc3)nc2N)cc1,?,41*,3%,?,28
